Source: PubChem BioAssay
Rows were chosen to be rich in hits. Some 4.1% of all compounds tested hit in one or more screens of this group.
TWEAK Fn14 block = inhibitors of TWEAK-Fn14 interaction signaling | inhibition, % at 10 µM | TWEAK-stimulated Fn14 reporter cells, luciferase luminescence, 8 h | 360,000 compounds, 2% hits; in the data active = inhibition above about 50%
Peg3 promoter = inhibitors of Peg3 promoter | HeLa PEG-Prom luciferase reporter, luminescence, overnight | inhibition, % at 20 µM | 360,000 compounds, 1.7% hits | AID 588405;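 active = inhibition of at least 50% at 20 µM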
TROY signal inh = blocks TROY-dependent signaling in reporter cells; inhibition, % at 10 µM; 360,000 compounds, 0.98% hits; Q293 LMP1-TROYcd NF-kB luciferase reporter, 4 h;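 active = compounds whose plate-normalised and pattern-corrected inhibition of the luciferase reporter signal at the single screening dose is 50% or more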
EBV LMP1 NFkB = Epstein-Barr LMP1 NF-kappaB reporter inhibition. LMP1-induced NF-kappaB luciferase reporter cells, luminescence. inhibition, % at 12.5 µM. 350,000 compounds, 0.69% hits. AID 504558; in the data active = inhibition above about 41%;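 also: 0% = neutral control wells and 100% = reference inhibitor control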
TRPM1 prom inh = inhibitors of MITF-driven TRPM1 promoter in melanoma cells | SK-MEL-5 TRPM1 promoter luciferase, 24 h | inhibition, % at 12.5 µM | 330,000 compounds, 0.83% hits | AID 488899;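 active = mean inhibition across replicates of 60% or more, whatever share of single replicates reaches that level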
Shn3 3UTR inh = reduces Shn3 3'UTR luciferase signal in osteoblasts; inhibition, % at 12.5 µM; Clone20 osteoblast Shn3 3'UTR firefly luciferase, 24 h; 360,000 compounds, 0.52% hits;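 active = mean inhibition of at least 75% with every replicate also reaching 75%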;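 also: 0% = median of neutral control wells and 100% = pilot-screen positive control compound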
The depositor's hits bear a star; · = no result given.

SMILES	TWEAK Fn14 block	Peg3 promoter	TROY signal inh	EBV LMP1 NFkB	TRPM1 prom inh	Shn3 3UTR inh
O=C(COC(=O)CNC(=O)c1ccc(Cl)cc1Cl)NC1CCCCCCC1	-5	1	-21	3	-3	16
CC(NC(=O)CNC(=O)c1sc2ccccc2c1Cl)c1cccnc1 (centres undefined)	32	-21	1	3	-6	-9
CN1C/C(=C/c2ccsc2)C(=O)/C(=C/c2ccsc2)C1	25	36	-5	-5	87*	66
COc1ccc(OC)c(NC(=O)N2CCCc3ccccc32)c1	44	12	76*	-3	12	10
COC(=O)c1[nH]c2ccc(C)cc2c1NC(=O)NC1CCCCC1	-2	11	-28	73*	13	8
O=C(O)Cc1ccc2c(c1)Cc1cccnc1O2	-1	-38	-12	-1	·	-4
CCOc1ccc(OCc2cccc(C(=O)N/N=C/c3cccnc3)c2)cc1	-17	-71	-26	75*	57	7
CC(C)(C)C1CCC(OC(=O)c2cncc(Br)c2)CC1 (centres undefined)	74*	-80	71*	-36	-21	-13
CC(=O)Nc1cc2nn(-c3ccccc3)nc2cc1C	50	-137	6	-1	-2	5
O=C(CN1CCN(Cc2cccc(Cl)c2)C1=O)NCc1cccs1	-6	11	4	-12	8	·
O=C(c1ccccc1)N1CCN(c2ccc([N+](=O)[O-])c(NCc3cccnc3)c2)CC1	12	42	14	1	-3	10
O=C(Nc1ccsc1C(=O)O)c1cccc(C(F)(F)F)c1	2	-107	-31	-29	·	-75
CCOc1ccc(N(C)S(=O)(=O)c2cc(-c3cc(C)no3)ccc2C)cc1	37	42	42	12	23	40
CCN(CC)CCn1c(=N)n(CC(=O)c2ccc(Br)s2)c2ccccc21	0	80*	2	·	·	-13
CN(C)S(=O)(=O)c1cccc(-c2nn(-c3ccccc3)cc2/C=C(\C#N)c2nc3ccccc3[nH]2)c1	7	3	1	-6	0	14
c1cc2c(cc1Nc1nc(-c3ccc4c(c3)OCO4)cs1)OCCO2	56*	-273	44	-17	-43	-33
COc1ccc2nc(C)cc(Sc3nc4ccccc4s3)c2c1	88*	67*	35	30	4	76
O=C(Nc1ccc(Br)cc1)c1ccc(F)c(S(=O)(=O)N2CCN(c3ccccn3)CC2)c1	53*	26	33	25	19	80
CC(=NNc1nc2ccccc2s1)c1ccncn1	1	-18	-9	68*	38	88*
COc1ccc(OC)c(S(=O)(=O)n2ccnc2C(C)C)c1	-6	2	2	2	2	-17
Cc1cc(Cl)ccc1OCCCC(=O)NCCN1C(=O)S/C(=C\c2cccnc2)C1=O	4	-110	11	-5	-39	4
O=C(O)CC(CN1C(=O)c2ccccc2C1=O)c1ccccc1 (centres undefined)	6	21	16	1	-10	8
O=C(Nc1ccc(C(F)(F)F)cc1)N1CCN(c2ccnc3cc(Cl)ccc23)CC1	25	38	58*	29	-2	·
Cc1cccc(Nc2ccncc2S(N)(=O)=O)c1	70*	8	12	·	·	-26
COc1cc(Cl)c(CNC[C@H]2O[C@@H](n3cnc4c(=O)[nH]c(N)nc43)[C@H](O)[C@@H]2O)c(Cl)c1O	-11	5	-2	·	·	4
SMILES	TWEAK Fn14 block	Peg3 promoter	TROY signal inh	EBV LMP1 NFkB	TRPM1 prom inh	Shn3 3UTR inh
CCN(C(=O)c1cc2c(=O)[nH]c3ccc(C)cc3c2s1)c1ccc(OC)cc1	-31	-13	3	0	-9	-5
CN(C)CCCNC(=S)NCC(c1ccc(Cl)cc1Cl)c1c[nH]c2ccccc12 (centres undefined)	-46	103*	0	-41	46	5
CC(Oc1ccc(F)cc1)C(=O)Nc1nc(-c2ccccn2)cs1 (centres undefined)	-94	55*	74*	14	65*	62
CCCCCC[n+]1ccccc1/C=C/c1ccc(N(C)C)cc1	50*	31	56*	·	·	76
O=C(C#Cc1ccccc1)c1ccc([N+](=O)[O-])cc1	8	108*	36	26	69*	95*
Cc1ccc(-c2csc(NC(=O)C3=NN(c4ccccc4)C(=O)CC3)n2)cc1	55*	-4	17	7	5	14
c1cc(-c2ccsc2)n2cnnc2c1	-18	-3	-8	·	·	-4
CCCCCC1=NN2C(=O)CC(=O)N=C2S1	5	-8	0	-4	-5	15
O=C(COc1ccccc1[N+](=O)[O-])NNC(=O)Nc1cccc2ccccc12	11	7	27	-5	4	12
CC1(C)CC(=O)C2=C(C1)OC1OC(=O)CC21C (centres undefined)	6	3	-10	0	6	-4
Cc1cc(NC(=O)CCS(=O)(=O)c2nc(-c3ccccc3)cc(C(F)(F)F)n2)no1	54*	106*	56*	-26	85*	65
C[C@@H]1CN([C@@H](C)CO)C(=O)CCCn2nncc2CO[C@@H]1CN(C)S(=O)(=O)c1ccccc1	6	-10	0	-4	·	-2
CCC(=O)N/N=C/c1ccc(-c2ccc([N+](=O)[O-])cc2)o1	-2	-36	-5	-2	-18	-17
CCOC(=O)c1nc(NCc2ccccc2F)c2ccccc2n1	5	17	-9	77*	-2	20
C=CCNC(=O)c1cc2cc(Cl)ccc2nc1N	4	·	-11	·	·	·
CSc1ccccc1C(=O)C1CCCN(C(=O)c2cncs2)C1 (centres undefined)	-2	-19	-7	-1	12	-12
COc1cc2ccnc(C=O)c2cc1OC	56*	28	2	11	·	6
Cc1ccc(NC(=O)c2sc3ccccc3c2Cl)nc1	75*	-89	52*	32	16	21
